Common to all, as to experiment: DAPPL (digital affinity profiling via proximity ligation, sequencing); 10 mM Tris-HCl pH 7.5, 50 mM NaCl, 1 mM DTT, 4% glycerol, room temperature, 30 min; GST-TFs on glutathione beads, 16-mer random dsDNA library, 0.1% formaldehyde crosslink after washing; high values mean tight binding
For one test, the target named is T1, FEV (Homo sapiens, UniProt Q99581 1-238).
T1 sequence: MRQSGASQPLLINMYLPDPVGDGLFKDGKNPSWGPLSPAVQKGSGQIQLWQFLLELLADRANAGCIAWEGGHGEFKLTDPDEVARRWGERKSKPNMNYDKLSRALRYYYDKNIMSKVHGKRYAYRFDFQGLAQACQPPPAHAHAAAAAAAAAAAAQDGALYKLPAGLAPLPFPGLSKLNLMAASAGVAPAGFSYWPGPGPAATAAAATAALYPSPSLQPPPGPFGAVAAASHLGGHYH
The conditions noted are these: protein: recombinant; tags: N-terminal GST; dsDNA, one strand shown. The essentials: (§1)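 Human transcription factors carrying a GST fusion were produced in yeast, bound to glutathione beads, tagged with DNA barcodes and pooled together with a tag-only sample. Each pool was held with 200 nmole of a random double-stranded 16-mer DNA library in Tris/NaCl/DTT/glycerol buffer for 30 min at room temperature, then washed, crosslinked in 0.1% formaldehyde, proximity-ligated with BsaI/T4 ligase (1 h, 37 °C), PCR-amplified and sequenced on an Illumina NextSeq500. Binding signal is the read frequency of each hexamer for a given factor divided by its frequency in the tag-only sample.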

The next test deals with ETV5 (Homo sapiens, UniProt P41161 1-510). As to conditions: protein: recombinant; tags: N-terminal GST; dsDNA, one strand shown. The essentials: as §1
Chain of ETV5 (P41161 whole entry): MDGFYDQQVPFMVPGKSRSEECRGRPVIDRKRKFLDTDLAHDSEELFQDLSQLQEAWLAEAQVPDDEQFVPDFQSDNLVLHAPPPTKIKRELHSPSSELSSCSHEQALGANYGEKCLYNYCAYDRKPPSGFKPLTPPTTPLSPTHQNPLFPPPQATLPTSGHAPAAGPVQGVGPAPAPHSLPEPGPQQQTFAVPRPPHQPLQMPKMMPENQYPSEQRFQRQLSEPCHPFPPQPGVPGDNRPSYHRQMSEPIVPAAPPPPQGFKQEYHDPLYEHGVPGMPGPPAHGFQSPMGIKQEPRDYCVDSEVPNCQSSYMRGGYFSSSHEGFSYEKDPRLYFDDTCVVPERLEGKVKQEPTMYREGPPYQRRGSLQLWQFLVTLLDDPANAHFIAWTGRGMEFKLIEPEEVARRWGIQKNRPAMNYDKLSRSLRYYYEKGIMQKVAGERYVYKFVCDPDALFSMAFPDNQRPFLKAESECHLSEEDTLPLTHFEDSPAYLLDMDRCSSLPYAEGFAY
Another test deals with HSF1 (Homo sapiens, UniProt Q00613 1-529). As to conditions: protein: recombinant; tags: N-terminal GST; chain copies: 3; dsDNA, one strand shown. The essentials:
as §1

In the next test the target is T2, SPIC (Homo sapiens, UniProt Q8N5J4 1-248).
T2 sequence: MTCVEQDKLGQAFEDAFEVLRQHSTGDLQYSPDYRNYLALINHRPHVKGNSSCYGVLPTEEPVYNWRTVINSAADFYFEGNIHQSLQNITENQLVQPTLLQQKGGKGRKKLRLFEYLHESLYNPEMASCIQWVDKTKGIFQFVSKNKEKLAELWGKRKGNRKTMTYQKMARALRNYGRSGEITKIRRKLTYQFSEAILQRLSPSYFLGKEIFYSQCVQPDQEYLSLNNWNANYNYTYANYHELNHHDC
As to conditions: protein: recombinant; tags: N-terminal GST; dsDNA, one strand shown. The procedure, abridged: as §1

A further test has as its target ELF4 (Homo sapiens, UniProt Q99607 1-663). As to conditions: protein: recombinant; tags: N-terminal GST; dsDNA, one strand shown. The procedure, abridged: as §1
The target of the next test is T3, ELK4 (Homo sapiens, UniProt P28324-2 1-405).
T3 sequence: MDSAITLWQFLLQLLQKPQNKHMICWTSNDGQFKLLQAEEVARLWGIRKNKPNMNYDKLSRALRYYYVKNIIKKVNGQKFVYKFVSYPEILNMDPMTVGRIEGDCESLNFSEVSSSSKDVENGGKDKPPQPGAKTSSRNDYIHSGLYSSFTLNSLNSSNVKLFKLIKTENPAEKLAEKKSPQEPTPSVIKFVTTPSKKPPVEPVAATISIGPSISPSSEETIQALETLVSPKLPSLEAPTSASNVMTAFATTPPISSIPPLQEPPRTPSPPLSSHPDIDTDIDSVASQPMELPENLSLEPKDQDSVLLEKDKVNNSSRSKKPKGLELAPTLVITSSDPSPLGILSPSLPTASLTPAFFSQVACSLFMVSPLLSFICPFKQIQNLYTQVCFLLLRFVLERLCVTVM
As to conditions: protein: recombinant; tags: N-terminal GST; dsDNA, one strand shown. The procedure, abridged:
as §1

The next test has as its target T4, ETV2 (Homo sapiens, UniProt O00321 1-342).
T4 sequence: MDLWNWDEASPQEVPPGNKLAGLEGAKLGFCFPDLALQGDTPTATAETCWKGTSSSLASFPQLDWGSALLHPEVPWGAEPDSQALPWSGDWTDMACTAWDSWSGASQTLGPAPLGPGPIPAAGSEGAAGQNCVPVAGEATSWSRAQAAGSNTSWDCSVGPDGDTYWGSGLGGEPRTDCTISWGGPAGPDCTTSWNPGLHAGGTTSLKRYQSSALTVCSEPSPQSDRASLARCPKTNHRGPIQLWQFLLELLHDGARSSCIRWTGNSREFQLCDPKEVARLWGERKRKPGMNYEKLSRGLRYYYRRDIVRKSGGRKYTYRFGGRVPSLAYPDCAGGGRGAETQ
The conditions noted are these: protein: recombinant; tags: N-terminal GST; dsDNA, one strand shown. The procedure, abridged:
as §1

Another test deals with T5, ELF3 (Homo sapiens, UniProt P78545 1-371).
T5 sequence: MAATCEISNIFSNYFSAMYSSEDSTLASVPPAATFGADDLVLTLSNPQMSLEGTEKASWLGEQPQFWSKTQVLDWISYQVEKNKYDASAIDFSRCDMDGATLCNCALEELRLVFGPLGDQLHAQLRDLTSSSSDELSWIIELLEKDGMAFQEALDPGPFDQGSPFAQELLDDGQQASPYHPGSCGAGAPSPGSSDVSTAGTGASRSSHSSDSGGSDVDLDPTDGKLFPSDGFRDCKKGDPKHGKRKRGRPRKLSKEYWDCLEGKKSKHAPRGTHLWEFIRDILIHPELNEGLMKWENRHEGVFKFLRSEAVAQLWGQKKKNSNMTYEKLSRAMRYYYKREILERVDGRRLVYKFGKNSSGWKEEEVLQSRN
As to conditions: protein: recombinant; tags: N-terminal GST; dsDNA, one strand shown. The essentials:
as §1

The target in the next test is CRX (Homo sapiens, UniProt O43186 1-299). The conditions noted are these: protein: recombinant; tags: N-terminal GST; dsDNA, one strand shown. The essentials: as §1
Chain of CRX (O43186 whole entry): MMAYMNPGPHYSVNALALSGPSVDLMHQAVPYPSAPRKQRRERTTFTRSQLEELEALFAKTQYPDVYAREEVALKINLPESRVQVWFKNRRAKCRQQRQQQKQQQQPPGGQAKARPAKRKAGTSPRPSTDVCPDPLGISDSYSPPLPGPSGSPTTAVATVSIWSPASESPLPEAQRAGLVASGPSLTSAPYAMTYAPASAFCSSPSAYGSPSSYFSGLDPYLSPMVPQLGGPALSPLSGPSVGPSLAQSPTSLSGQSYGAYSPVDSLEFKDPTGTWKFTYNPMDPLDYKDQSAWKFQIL
The target in another test is ETV1 (Homo sapiens, UniProt P50549 1-477). As to conditions: protein: recombinant; tags: N-terminal GST; dsDNA, one strand shown. The procedure, abridged: as §1
Chain of ETV1 (P50549 whole entry): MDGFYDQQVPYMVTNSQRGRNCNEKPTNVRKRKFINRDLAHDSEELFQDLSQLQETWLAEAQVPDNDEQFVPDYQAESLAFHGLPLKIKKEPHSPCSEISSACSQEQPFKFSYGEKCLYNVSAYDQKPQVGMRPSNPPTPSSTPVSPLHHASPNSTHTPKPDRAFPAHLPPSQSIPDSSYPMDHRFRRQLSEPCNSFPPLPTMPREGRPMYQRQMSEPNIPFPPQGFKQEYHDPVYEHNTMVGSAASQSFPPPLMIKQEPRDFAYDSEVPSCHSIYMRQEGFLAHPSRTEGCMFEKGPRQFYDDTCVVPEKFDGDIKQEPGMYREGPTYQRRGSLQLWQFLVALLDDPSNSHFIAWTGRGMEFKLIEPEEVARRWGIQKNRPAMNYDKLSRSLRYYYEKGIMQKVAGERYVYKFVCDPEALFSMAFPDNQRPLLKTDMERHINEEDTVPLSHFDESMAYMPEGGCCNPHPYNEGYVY
The target in another test is T6, ERF (Homo sapiens, UniProt P50548 1-548).
T6 sequence: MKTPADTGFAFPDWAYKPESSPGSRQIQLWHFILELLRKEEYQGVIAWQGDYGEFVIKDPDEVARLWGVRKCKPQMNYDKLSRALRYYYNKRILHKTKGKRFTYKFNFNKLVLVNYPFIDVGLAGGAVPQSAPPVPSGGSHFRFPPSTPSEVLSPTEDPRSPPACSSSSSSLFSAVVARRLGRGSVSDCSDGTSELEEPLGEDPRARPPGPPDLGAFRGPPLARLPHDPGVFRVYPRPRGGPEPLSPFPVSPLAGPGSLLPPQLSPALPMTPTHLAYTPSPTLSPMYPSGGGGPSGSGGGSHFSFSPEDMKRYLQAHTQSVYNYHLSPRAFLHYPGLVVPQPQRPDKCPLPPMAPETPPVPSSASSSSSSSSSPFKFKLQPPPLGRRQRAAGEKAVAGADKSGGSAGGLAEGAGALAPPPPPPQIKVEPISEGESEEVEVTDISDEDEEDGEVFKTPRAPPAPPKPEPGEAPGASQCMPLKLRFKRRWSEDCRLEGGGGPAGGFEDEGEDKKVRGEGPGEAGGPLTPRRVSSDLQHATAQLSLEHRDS
As to conditions: protein: recombinant; tags: N-terminal GST; dsDNA, one strand shown. The essentials:
as §1

The next test concerns the target T7, ETV3L (Homo sapiens, UniProt Q6ZN32 1-361).
T7 sequence: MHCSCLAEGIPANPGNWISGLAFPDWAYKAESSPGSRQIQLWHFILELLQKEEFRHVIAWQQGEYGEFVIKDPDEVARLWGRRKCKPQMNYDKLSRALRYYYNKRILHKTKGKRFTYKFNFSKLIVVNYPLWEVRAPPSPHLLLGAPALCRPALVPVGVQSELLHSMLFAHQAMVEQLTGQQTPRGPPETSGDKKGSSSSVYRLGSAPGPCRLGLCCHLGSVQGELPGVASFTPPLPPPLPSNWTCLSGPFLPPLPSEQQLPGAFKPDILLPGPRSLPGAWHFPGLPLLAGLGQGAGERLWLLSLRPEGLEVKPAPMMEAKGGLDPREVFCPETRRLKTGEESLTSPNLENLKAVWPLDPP
The conditions noted are these: protein: recombinant; tags: N-terminal GST; dsDNA, one strand shown. The essentials: as §1

A further test has as its target T8, ETS2 (Homo sapiens, UniProt P15036 1-469).
T8 sequence: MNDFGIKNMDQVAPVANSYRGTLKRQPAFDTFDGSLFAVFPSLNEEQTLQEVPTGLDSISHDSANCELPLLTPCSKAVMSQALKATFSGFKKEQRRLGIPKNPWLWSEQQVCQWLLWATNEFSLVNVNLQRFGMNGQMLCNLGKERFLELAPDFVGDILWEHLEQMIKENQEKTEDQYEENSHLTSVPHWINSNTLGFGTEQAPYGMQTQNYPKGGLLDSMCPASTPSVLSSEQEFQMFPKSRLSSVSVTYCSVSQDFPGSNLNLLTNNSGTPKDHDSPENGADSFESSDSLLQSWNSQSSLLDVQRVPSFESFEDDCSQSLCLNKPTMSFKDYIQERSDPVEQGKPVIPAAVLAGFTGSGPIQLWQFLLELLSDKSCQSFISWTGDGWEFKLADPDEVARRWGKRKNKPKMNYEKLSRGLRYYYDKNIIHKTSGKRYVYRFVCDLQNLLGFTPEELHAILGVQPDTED
The conditions noted are these: protein: recombinant; tags: N-terminal GST; dsDNA, one strand shown. The essentials: as §1

The target of another test is T9, SPDEF (Homo sapiens, UniProt O95238 1-335).
T9 sequence: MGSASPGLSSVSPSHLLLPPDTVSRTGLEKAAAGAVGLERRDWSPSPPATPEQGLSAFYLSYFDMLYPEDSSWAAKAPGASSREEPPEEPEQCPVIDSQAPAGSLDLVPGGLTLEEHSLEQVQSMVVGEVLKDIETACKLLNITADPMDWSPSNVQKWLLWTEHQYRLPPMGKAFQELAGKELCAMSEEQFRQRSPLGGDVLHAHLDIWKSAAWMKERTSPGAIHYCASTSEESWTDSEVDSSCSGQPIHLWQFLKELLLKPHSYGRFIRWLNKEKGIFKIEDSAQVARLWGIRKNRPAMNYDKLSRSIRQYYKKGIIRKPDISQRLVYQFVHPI
As to conditions: protein: recombinant; tags: N-terminal GST; dsDNA, one strand shown. The procedure, abridged: as §1

A further test concerns the target T10, ETV7 (Homo sapiens, UniProt Q9Y603 1-341).
T10 sequence: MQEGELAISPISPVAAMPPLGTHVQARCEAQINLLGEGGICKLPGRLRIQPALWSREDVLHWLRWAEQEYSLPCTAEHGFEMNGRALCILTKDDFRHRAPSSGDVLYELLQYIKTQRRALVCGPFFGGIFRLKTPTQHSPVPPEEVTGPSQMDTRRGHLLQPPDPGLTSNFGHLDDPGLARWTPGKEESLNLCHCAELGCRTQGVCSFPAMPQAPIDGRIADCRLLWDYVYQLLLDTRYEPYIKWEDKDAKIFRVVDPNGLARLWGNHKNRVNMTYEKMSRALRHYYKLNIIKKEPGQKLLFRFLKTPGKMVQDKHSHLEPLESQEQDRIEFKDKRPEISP
The conditions noted are these: protein: recombinant; tags: N-terminal GST; dsDNA, one strand shown. The essentials:
as §1

Another test deals with T11, ELF5 (Homo sapiens, UniProt Q9UKW6-2 1-255).
T11 sequence: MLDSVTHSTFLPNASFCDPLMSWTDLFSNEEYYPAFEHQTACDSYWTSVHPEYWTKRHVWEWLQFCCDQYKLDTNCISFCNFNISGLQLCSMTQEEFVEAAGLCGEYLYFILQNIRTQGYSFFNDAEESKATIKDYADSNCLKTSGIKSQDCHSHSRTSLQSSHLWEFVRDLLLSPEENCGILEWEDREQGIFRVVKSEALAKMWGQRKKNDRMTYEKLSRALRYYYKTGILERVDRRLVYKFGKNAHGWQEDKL
As to conditions: protein: recombinant; tags: N-terminal GST; dsDNA, one strand shown. The essentials: as §1

For the next test, the target named is T12, ETV3 (Homo sapiens, UniProt P41162-2 1-143).
T12 sequence: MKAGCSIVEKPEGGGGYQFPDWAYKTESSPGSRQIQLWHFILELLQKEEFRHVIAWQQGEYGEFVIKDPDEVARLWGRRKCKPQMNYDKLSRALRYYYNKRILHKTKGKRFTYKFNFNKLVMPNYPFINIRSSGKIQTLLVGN
The conditions noted are these: protein: recombinant; tags: N-terminal GST; dsDNA, one strand shown. The procedure, abridged: as §1

The target of another test is ETV6 (Homo sapiens, UniProt P41212 1-452). As to conditions: protein: recombinant; tags: N-terminal GST; dsDNA, one strand shown. The essentials:
as §1

Chain of ETV6 (P41212 whole entry): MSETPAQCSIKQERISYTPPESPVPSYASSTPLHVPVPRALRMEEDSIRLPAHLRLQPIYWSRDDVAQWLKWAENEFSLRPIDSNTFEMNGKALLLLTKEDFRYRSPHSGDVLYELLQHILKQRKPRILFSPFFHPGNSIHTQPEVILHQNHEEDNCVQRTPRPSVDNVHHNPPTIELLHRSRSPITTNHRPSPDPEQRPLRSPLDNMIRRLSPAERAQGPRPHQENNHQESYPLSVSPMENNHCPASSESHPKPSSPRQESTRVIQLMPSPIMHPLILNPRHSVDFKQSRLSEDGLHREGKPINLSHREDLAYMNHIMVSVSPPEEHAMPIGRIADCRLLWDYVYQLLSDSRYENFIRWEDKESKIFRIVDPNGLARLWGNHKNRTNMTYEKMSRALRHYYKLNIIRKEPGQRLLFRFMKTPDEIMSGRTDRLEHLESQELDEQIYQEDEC
Chain of ELF4 (Q99607 whole entry): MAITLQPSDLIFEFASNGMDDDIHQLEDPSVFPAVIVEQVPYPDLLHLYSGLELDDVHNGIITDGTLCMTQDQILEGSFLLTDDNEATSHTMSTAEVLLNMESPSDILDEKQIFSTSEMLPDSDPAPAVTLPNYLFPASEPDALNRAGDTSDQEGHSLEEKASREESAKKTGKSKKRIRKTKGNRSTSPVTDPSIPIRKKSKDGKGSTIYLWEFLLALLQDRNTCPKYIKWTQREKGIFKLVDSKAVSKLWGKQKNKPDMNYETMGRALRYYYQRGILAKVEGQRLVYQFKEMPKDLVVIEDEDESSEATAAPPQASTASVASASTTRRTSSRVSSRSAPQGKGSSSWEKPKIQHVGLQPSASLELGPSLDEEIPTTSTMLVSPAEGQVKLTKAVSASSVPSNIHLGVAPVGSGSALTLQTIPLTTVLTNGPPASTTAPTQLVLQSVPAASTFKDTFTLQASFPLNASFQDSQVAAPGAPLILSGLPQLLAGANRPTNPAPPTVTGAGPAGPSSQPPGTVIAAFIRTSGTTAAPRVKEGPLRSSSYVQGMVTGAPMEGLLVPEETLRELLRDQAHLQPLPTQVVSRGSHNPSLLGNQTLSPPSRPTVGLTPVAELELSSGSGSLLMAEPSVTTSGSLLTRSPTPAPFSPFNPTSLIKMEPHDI
Chain of HSF1 (Q00613 whole entry): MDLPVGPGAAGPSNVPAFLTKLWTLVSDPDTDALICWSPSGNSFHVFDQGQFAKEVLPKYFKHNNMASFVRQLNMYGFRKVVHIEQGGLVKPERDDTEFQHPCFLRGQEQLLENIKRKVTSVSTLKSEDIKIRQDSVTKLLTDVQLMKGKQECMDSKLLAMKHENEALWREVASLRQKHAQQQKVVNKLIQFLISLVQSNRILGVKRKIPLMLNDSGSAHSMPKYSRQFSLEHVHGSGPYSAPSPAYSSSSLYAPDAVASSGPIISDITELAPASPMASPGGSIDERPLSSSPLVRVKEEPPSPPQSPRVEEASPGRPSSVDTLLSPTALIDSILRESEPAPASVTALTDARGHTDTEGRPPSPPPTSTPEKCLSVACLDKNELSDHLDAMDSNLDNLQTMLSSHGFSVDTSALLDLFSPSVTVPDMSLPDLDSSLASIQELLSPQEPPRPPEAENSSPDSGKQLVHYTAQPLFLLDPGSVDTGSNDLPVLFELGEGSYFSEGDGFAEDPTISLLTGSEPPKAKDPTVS

Take ACTGAT: the binding signal was 1.19 fold enrichment (6-mer frequency, TF over GST control) in the test with FEV; 1.21 fold enrichment (6-mer frequency, TF over GST control) with ETV5; 1.22 fold enrichment (6-mer frequency, TF over GST control) in the test with HSF1; 1.51 fold enrichment (6-mer frequency, TF over GST control) with SPIC; 1.23 fold enrichment (6-mer frequency, TF over GST control) in the test with ELF4; 1.34 fold enrichment (6-mer frequency, TF over GST control) in the test with ELK4. For the same sequence, the binding signal in the test with ETV2 is 1.19 fold enrichment (6-mer frequency, TF over GST control); with ELF3, 1.21 fold enrichment (6-mer frequency, TF over GST control); with CRX, 1.38 fold enrichment (6-mer frequency, TF over GST control); with ETV1 it was 1.32 fold enrichment (6-mer frequency, TF over GST control); with ERF, 1.26 fold enrichment (6-mer frequency, TF over GST control); in the test with ETV3L, 1.25 fold enrichment (6-mer frequency, TF over GST control). Besides, the binding signal is 1.28 fold enrichment (6-mer frequency, TF over GST control) with ETS2; 1.1 fold enrichment (6-mer frequency, TF over GST control) with SPDEF; 1.13 fold enrichment (6-mer frequency, TF over GST control) with ETV7; 1.22 fold enrichment (6-mer frequency, TF over GST control) with ELF5; 1.25 fold enrichment (6-mer frequency, TF over GST control) with ETV3; 1.2 fold enrichment (6-mer frequency, TF over GST control) with ETV6.

(Values after PMC7862700, “An all-to-all approach to the identification of sequence-specific readers for epigenetic DNA modifications on cytosine”.)
